Columns and labels:
Assay type in all cases: functional
[1] = target: Solute carrier family 2, facilitated glucose transporter member 1 (Homo sapiens) (UniProt P11166); assay: ST_JUDE_LEISH: Cytotoxicity at 2uM final concentration against transgenic Leishmania Mexicana promastigotes LmGLUT1 that are glucose transport deficient and complemented with the human glucose transporter GLUT1. Activity is measured by DNA content using SYBR green in vitro
[2] = target: Hexose transporter 1 (Plasmodium falciparum) (UniProt O97467); assay: ST_JUDE_LEISH: Cytotoxicity at 2uM final concentration against transgenic Leishmania Mexicana promastigotes LmPfHT that are glucose transport deficient and complemented with the Plasmodium falciparum hexose transporter. Activity is measured by DNA content using SYBR green in vitro
[3] = target: Glucose transporter (Leishmania mexicana) (UniProt O61059); assay: ST_JUDE_LEISH: Cytotoxicity at 2uM final concentration against transgenic Leishmania Mexicana promastigotes LmGT2 that are glucose transport deficient and complemented with the L. Mexicana glucose transporter 2. Activity is measured by DNA content using SYBR green in vitro

Chain of Solute carrier family 2, facilitated glucose transporter member 1 (Homo sapiens) (P11166 whole entry): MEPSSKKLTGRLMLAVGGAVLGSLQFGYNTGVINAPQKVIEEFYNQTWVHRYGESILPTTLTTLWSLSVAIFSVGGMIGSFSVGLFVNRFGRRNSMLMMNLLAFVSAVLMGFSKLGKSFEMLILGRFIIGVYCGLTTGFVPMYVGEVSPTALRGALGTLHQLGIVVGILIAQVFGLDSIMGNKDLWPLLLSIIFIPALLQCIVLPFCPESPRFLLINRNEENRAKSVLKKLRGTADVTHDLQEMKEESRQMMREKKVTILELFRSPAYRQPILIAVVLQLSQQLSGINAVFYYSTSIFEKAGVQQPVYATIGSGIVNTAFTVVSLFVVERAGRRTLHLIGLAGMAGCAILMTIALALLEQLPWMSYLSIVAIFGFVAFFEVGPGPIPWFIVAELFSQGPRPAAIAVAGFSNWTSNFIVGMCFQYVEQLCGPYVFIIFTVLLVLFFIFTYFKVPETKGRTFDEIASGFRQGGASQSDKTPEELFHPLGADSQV

| SMILES | inhibition [1] [%] | inhibition [2] [%] | inhibition [3] [%] |
| --- | --- | --- | --- |
| O=C(COc1cnc2ccccc2n1)Nc1ccccc1Sc1ccc(Cl)cc1 | 4.91 | 3.31 | 3.2 |
| Cc1noc(C)c1-c1cccc(CNCc2ccc(-c3cccc(-c4nc5cc(F)ccc5[nH]4)c3)cc2)c1 | 11.3 | 10.1 | 10.8 |
| COc1cc(C)c(C(O)CNC(C)CCc2ccccc2)cc1C (stereo not given) | 2.16 | 2.83 | -0.47 |
| COc1ccc(NC(=O)c2cc(-c3ccc(NC(C)=O)cc3)cnc2N)cc1 | 2.25 | 2.66 | 0.5 |
| CNC(=O)c1cc(NCCCNCc2ccc(Cl)c(C(F)(F)F)c2)nc2ccccc12 | -1.98 | -1.73 | -2.48 |
| CCCCCC(C)N/C(=N/c1cccc(Cl)c1Cl)Nc1ccc(C#N)cc1O (stereo not given) | 5.91 | 4.59 | 2.7 |
| CCOc1cc(C(=O)NCCN(C(C)C)C(C)C)ccc1-c1nc2cc(Cl)ccc2[nH]1 | 2.57 | 1.66 | 3.92 |
| CC(C)c1sc(N2CCN(C)CC2)nc1C(=O)Nc1ccc(F)cc1C(F)(F)F | 5.47 | 6.04 | 2.97 |
| CCOC(=O)c1ccc(N2CCN(c3cc(C)ccc3C)CC2)c(NC(=O)Nc2ccc(Cl)c(Cl)c2)c1 | 0.52 | 0.93 | -0.25 |
| CN1CCN(c2cccc(NC(=O)c3ccc(-c4ccc(C#N)cc4)cc3)c2)CC1 | 8.25 | 3.32 | 5.96 |
| O=[N+]([O-])c1cccc(CNCC2CCN(CC3CCCCC3)CC2)c1 | -0.61 | 3.2 | 2.98 |
| COc1ccc(NC(=O)Nc2ccc(-c3cccc(-c4nc5ccccc5[nH]4)c3)cc2)cc1 | 3 | 3.12 | 2.89 |
| O=C(Nc1cc(Cl)cc(Cl)c1)Nc1ccnc2ccccc12 | 2.68 | 2.02 | -2.71 |
| COc1ccc(Nc2nccc(NCC(O)c3cccc(C(F)(F)F)c3)n2)cc1 (stereo not given) | 1.24 | 2.47 | -1.44 |
| Oc1ccccc1Nc1nc(NCc2ccco2)c2ccccc2n1 | 15.3 | 13.6 | 4.56 |
| CCCCNc1cc(C)nc(NCc2ccccc2)n1 | 22.1 | 16.4 | 5.11 |
| CS(=O)(=O)CCOCc1ccc(-c2ccc3ncnc(Nc4ccc(OCc5cccc(F)c5)c(Cl)c4)c3c2)o1 | 6 | 4.18 | 7 |
| c1ccc(-n2ncc(CNCc3ccc(-c4ccc(-c5nc6ccccc6[nH]5)s4)cc3)n2)cc1 | 2.35 | 2.45 | 0.43 |

| SMILES | inhibition [1] [%] | inhibition [2] [%] | inhibition [3] [%] |
| --- | --- | --- | --- |
| Cc1nc(-c2nc(N3CCOCC3)ncc2-c2ccsc2)sc1C | -1.47 | -0.4 | 1.4 |
| CNc1ccc(CNCc2ccc(-c3ccc(-c4nc5cc(C(F)(F)F)ccc5[nH]4)s3)cc2)cc1 | 2.19 | 0.49 | -0.01 |
| O=C(NC1CCN(Cc2ccccc2O)C1)c1ccc(-c2ccccc2)cc1 (stereo not given) | 0.98 | 0.41 | 1.16 |
| COc1ccccc1CNC(=O)c1cc(Br)cc(N2CCN(c3ccncc3)CC2)c1 | 1.71 | 2.47 | 0.83 |
| Fc1ccc(-c2cncc(-c3ccc(F)cc3)n2)cc1 | 9.28 | 6.64 | 8.06 |
| Cc1ccc(-n2nc(-c3ccccc3)c3cc(C(=O)NCCN)sc32)cc1 | -2.29 | -1.78 | -6.61 |
| CC(C)Cc1nc(N)nc(N)c1-c1ccc(Cl)cc1 | 6.51 | 5.64 | 5.17 |
| O=C(Nc1nc2cc(S(=O)(=O)NCCc3ccc(F)cc3)ccc2n1CCCn1ccnc1)c1ccc(Cl)cc1 | 1.74 | 2.83 | 1.86 |
| O=C(Nc1cccc(-c2ccc(CN3CCCC3)cc2)c1)c1cccc(Cl)c1 | -0.6 | 0.05 | 0.25 |
| CCN1CCN(CCCNc2c3ccc(Cl)cc3nc3ccc(O)cc23)CC1 | 0.03 | 0.02 | 0.06 |
| O=C(Cn1c(SCc2cccc(F)c2F)cc(=O)c2ccccc21)N(CCn1ccnc1)Cc1ccc(-c2ccc(C(F)(F)F)cc2)cc1 | 5.51 | 5.78 | 2.82 |
| Cc1nnsc1C(=O)Nc1ccc(-c2ccc(-c3nc4ccccc4[nH]3)s2)cc1 | 4.65 | 1.4 | 1.47 |
| CC(C)(C)c1ccc(Cc2cccc3nc(N)nc(N)c23)cc1 | 21 | 16.4 | 11.4 |
| Cc1cc(N[C@@H](Cc2ccccc2)C(=O)NC2CCCC2)nc(Nc2ccccc2)n1 | 7.17 | 7.28 | 2 |
| COc1cccc(C(=O)Nc2ccc(Nc3nc(C)cc(N(C)C)n3)cc2)c1 | 12.8 | 9.13 | 7.09 |
| COc1ccccc1N1CCN(C(C(=O)NCc2ccc3c(c2)OCO3)c2ccc3c(c2)OCCCO3)CC1 (stereo not given) | 1.2 | 1.04 | 3.62 |
| CN1CCN(S(=O)(=O)c2cccc(Nc3nccc(N(C)c4ccc5c(c4)nc(NC(=O)c4cccs4)n5C)n3)c2)CC1 | -0.55 | 0.27 | 1.49 |

From ChEMBL document CHEMBL3433997, “St. Jude Leishmania screening dataset” (2016)
